From PubChem
TGFb inhibitor = qHTS for Inhibitors of TGF-b. AID 588855, 2011. Potency, µM (titrated, usually from 46.1 µM), for inactives: top-dose activity, negative = inhibition, actives largely listed as inhibitors. hit rate 1.2% among 410,000. HepG2 CAGA-GFP TGF-b/SMAD3 reporter, GFP fluorescence, 18 h; TGF-beta stimulated, 500 pg/mL final; further: on the % scale 0 is the no-effect control and ±100 the full control effect; nearly all actives have a fitted effect of over 65% in size
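Using HEPG2 CAGA-GFP reporter cells at 1000 cells/well, we pinned test compounds, stimulated with recombinant TGF-beta (500 pg/mL final) and measured total well GFP after 18 h.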
RORg inh = qHTS for inhibitors of ROR gamma transcriptional activity. Potency, µM (top dose mostly 53.6 µM), inactives show at the top dose activity change, negative = inhibition, actives largely listed as inhibitors. Drosophila S2 Gal4-RORgamma UAS-luciferase reporter, 20 h. Nuclear receptor ROR-gamma (Mus musculus), P51450. hit rate 5.4% among 310,000; further: on the % scale 0 is the no-effect control and ±100 the full control effect; nearly all actives have a fitted effect of over 60% in size
Target sequence (P51450 whole entry, looked up, the tested form may be a part): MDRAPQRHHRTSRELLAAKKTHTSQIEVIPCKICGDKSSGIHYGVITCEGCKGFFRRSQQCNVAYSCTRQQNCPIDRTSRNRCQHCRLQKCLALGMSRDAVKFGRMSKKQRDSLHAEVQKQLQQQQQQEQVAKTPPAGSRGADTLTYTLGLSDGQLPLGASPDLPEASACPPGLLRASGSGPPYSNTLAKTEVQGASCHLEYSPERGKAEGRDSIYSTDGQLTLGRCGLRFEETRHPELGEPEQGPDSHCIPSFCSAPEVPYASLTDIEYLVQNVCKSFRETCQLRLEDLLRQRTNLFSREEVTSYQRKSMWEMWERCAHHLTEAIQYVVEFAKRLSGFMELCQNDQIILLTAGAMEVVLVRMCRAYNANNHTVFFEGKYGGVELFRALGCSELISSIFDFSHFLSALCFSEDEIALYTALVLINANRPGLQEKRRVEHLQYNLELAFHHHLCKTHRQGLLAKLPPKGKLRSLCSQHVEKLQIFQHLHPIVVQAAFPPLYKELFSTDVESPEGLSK
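Compounds are pin-transferred onto Drosophila Schneider cells expressing a copper-inducible Gal4–ROR gamma transactivation domain fusion. After 1 hr, copper sulfate is added to 700 uM final; luciferase is read 20 hr later.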
HepG2 viability = qHTS for Inhibitors of TGF-b: Cytotox Counterscreen; Potency, µM (doses to about 46.1 µM), inactives show at the highest dose activity change, negative = cytotoxicity, usual class: cytotoxic; HepG2 CAGA-GFP viability, ATP luminescence, 18 h; hit rate 0.76% among 410,000
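HepG2 CAGA-GFP cells (1000/well, DMEM with 1% FBS) received compound, then TGF-beta at 500 pg/mL final, and were incubated 18 hours at 37 degrees C. Viability was read by CellTiter-Glo luminescence. Media-only wells were set as complete cell-killing and DMSO as no toxicity.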
VP16 counter = VP16 counterscreen qHTS for inhibitors of ROR gamma transcriptional activity; Drosophila S2 Gal4-VP16 UAS-luciferase, luminescence, 20 h; Potency, µM (series often up to 53.6 µM), for inactives: at the top dose activity, negative = inhibition, hits mostly inhibitors; hit rate 3.5% among 310,000;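 further: Gal4-VP16 expression switched on by copper sulfate through the metallothionein promoter; on the % scale 0 is the no-effect control and ±100 the full control effect; nearly all actives have a fitted effect of over 50% in size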
S2 tox = Viability Counterscreen for Primary qHTS for Inhibitors of ATXN expression. AID 651635, 2014. S2 cells (HEK-293 line with an ATXN2-luciferase reporter) viability, CellTiter-Fluor protease fluorescence, 24 h. hit rate 0.49% among 400,000. Potency, µM (titrated, usually from 56.7 µM), usual class: cytotoxic; further: nearly all actives have a fitted effect of over 40% in size
ATXN2 expr inh = Primary qHTS for Inhibitors of ATXN expression; Potency, µM (highest dose often 57 µM), without a hit: top-dose activity change, negative = inhibition, most hits filed as inhibitors; hit rate 0.72% among 360,000; AID 1745845, 2022; HEK-293 ATXN2-luciferase reporter, luminescence, 24 h; further: on the % scale 0 is the no-effect control and ±100 the full control effect; nearly all actives have a fitted effect of over 55% in size
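ATXN2-luciferase reporter cells (luciferase flanked by upstream and downstream ATXN2 gene portions) were treated 24 h at 37 °C with compounds at up to 57 uM. SteadyGlo luminescence gave expression; GF-AFC fluorescence gave viability.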
* = called active by the depositor; i = inactive; ? = inconclusive; . = not tested or not shown; [ ] = remark or other dose. This is a sample that favours compounds with a hit; in the whole collection about 6.3% have one here. The call rests on the fitted dose curve; in most records, active means well fitted curve in the direction sought with a large enough effect; inconclusive means small, poorly fitted or top-dose-only effect, or another doubt; inactive means no such curve, though single readings can be large; an effect the other way counts as inactive or inconclusive. Potency means the concentration at half of the fitted maximal effect.

SMILES	TGFb inhibitor	RORg inh	HepG2 viability	VP16 counter	S2 tox	ATXN2 expr inh
c1ccc(OCCn2cnc3ccccc32)cc1	?	8%	-40%	3%[0.365 µM]	i	21%
COc1ccccc1NC(=O)Nc1ccc2c(c1)nc(C)n2C	-16%	10µM*	-32%	?	i	-5%
CC(=O)Nc1cccc(C(=O)/C=C/c2ccc(/C=C/C(=O)c3cccc(NC(C)=O)c3)cc2)c1	.	10µM*	.	?	.	.
C=CCn1c(N)c(-c2nc3ccccc3n2C)sc1=S	?	-160%	-2%	?	i	4%
CCn1c(-c2cc(OC)c(OC)c(OC)c2)n[nH]c1=S	15%	?	5%	19%	i	3%
COc1ccc(CN2CCN(C(=O)CC(C)C)CC2)c(OC)c1OC	12%	-1%	11%	3%	i	6%
Cc1c(C(=O)N(Cc2nccn2C)C(C)C)oc2c(F)cccc12	0%	-32%	-10%	-8%	i	0%
CCN(CC)c1ccc(NC(=O)CSc2nc(-c3cccs3)cc(C(F)(F)F)n2)cc1	6%	.	-2%	.	i	4%
Cc1ccnc(N(C(=O)Nc2ccccc2)C2=NCC(C)(C)S2)c1	1%	11µM*	-14%	?	i	2%
COc1cc(/C=N/O)ccc1OCc1ccc(C(=O)O)cc1	9%	1µM*	-32%	4µM*	i	0.71µM*
COC[C@H](NC(=O)c1cnc(C)s1)C(=O)N[C@@H](COC)C(=O)N[C@@H](Cc1ccccc1)C(=O)[C@@]1(C)CO1	.	.	.	.	.	0.22µM*
COC(=O)c1ccc(N)c(N=CC2=C(O)CC(C)(C)CC2=O)c1	0%	13µM*	1%	?	i	62%
CCOC(=O)c1ccc(NC(=S)N2CCN(CCN=CC3=C(O)CC(C)(C)CC3=O)CC2)cc1	-5%	13µM*	5%	?	i	.
Cc1cccc(NC(=O)NCCOCCn2c(=O)oc3ccccc32)c1C	-27%	.	-21%	.	i	-13%
COc1ccc2ccccc2c1C1NC(=O)NC(C)=C1[N+](=O)[O-] (stereo not drawn)	-6%	-36%	2%	11µM*	i	-5%
COc1cc(/C=C/C(=O)O[C@H]2CC[C@]34C[C@]35CC[C@]3(C)[C@@H]([C@H](C)CCC=C(C)C)CC[C@@]3(C)[C@@H]5CC[C@H]4C2(C)C)ccc1O	.	.	.	.	i	7%
CCN1C(C(=O)c2ccccc2)=C(OC(=O)c2ccccc2OC)c2ccccc2S1(=O)=O	10µM*	.	4.5µM*	.	?	?
Cc1ccc(C)c(/C=C/C(=O)c2ccccc(=O)c2O)c1	?	3.2µM*	-70%	5µM*	?	18µM*
N=c1n(CC(=O)c2ccc(Br)s2)c2ccccc2n1Cc1ccccc1	?	10µM*	-122%	14µM*	?	.
COc1ccc(-c2ccc(CNCCCSc3nnnn3C)o2)cc1Cl	-7%	.	-35%	.	i	-23%
COc1ccccc1C(=O)NC(=S)Nc1ccc(N2CCOCC2)c(Cl)c1	15%	-31%	-1%	?	i	-5%
CCCCc1ccc(/C=C(\C#N)C(N)=S)s1	?	7.1µM*	-41%	?	i	-37%[11.3 µM]
C(=Nc1cccnc1)c1ccnc2ccccc12	-6%	.	-2%	.	.	.
COc1ccc(/C=N\Nc2ccccn2)c(OC)c1	-18%	?	-21%	?	i	28%
O=C(Nc1ccccc1F)c1ccc2c(Cl)c3c(nc2c1)CCC3	?	.	10µM*	.	i	-68%
SMILES	TGFb inhibitor	RORg inh	HepG2 viability	VP16 counter	S2 tox	ATXN2 expr inh
CCOC(=O)c1c(N)sc(C(=O)Nc2ccc3c(c2)OCO3)c1C	-8%	?	-46%	5.6µM*	i	?
Cc1cccc(NC(=S)NC2CCCCCC2)c1C	-25%	3.2µM*	-12%	7.1µM*	i	-3%
COc1ccc2nc(NC(=O)c3cc(C)oc3C)sc2c1	4%	?	-51%	?	i	20%
NC(N)=NCCNS(=O)(=O)c1cccc2cnccc12	.	-13%	.	-8%	.	.
COc1cccc(C(=O)NNC2=C(C(=O)C(F)(F)F)CCC2)c1	?	5.6µM*	4µM*	?	i	-32%
CC1(C)CCC2(C(=O)O)CC[C@]3(C)C(=CCC4[C@]5(C)CCC(O)C(C)(C)C5C(O)C[C@]43C)C2C1 (stereo partly drawn)	.	4%	.	-1%	.	.
CC(C)(C)S(=O)N1Cc2cn(Cc3ccccc3)c(=O)cc2[C@@H]1CCO (stereo partly drawn)	5%	.	23%	.	i	3%
Cc1ccc(Cl)cc1NC(=O)C1CCN(c2nnc(C)c3c(C)n(-c4ccccc4)nc23)CC1	-22%	.	4%	.	.	.
O=C(O)CCCc1nc(-c2ccccc2)no1	9%	14µM*	-1%	?	i	-4%
Cc1nnc(Cc2ccco2)c2n[nH]c(C)c12	-10%	.	-17%	.	i	.
COc1ccc(C2Oc3ccccc3C3=C2C(c2cccs2)n2ncnc2N3)cc1 (stereo not drawn)	6%	?	-20%	2.5µM*	i	-28%
COc1ccc(/C=N/NC(=O)c2ccco2)cc1Cn1nc(C)cc1C	10%	-42%	2%	-1%	i	14%
O=C1CC(c2ccco2)CC2=C1C(c1cccnc1)n1nc(C(F)(F)F)nc1N2 (stereo not drawn)	-6%	.	-65%	.	.	.
COc1ccc(NC(=O)CCNS(=O)(=O)c2ccc3c(c2)CCCC(=O)N3)cc1	30%	.	-11%	.	i	1%
Nc1ccc(O)cc1	4.5µM*	?	14µM*	4%	?	-7%
CC(C)Cn1c(N)c(C(=O)COC(=O)c2ccc3c(c2)OCCO3)c(=O)n(C)c1=O	-17%	30%	-33%	2%	i	-7%
